Results reported in the supplement of paper PMC9262897, “Low-cost anti-mycobacterial drug discovery using engineered E. coli” (Nature Communications, 2022).
Structures can show the parent of a compound that is named as a salt. ± gives the standard deviation of the averaged measurements.

How the values were obtained:
Experiment in all cases: growth (OD600 after 10 h); higher = more growth (less inhibition)
[1] = test system: E. coli TESEC Alr+ wild-type control; conditions: compound 0.1 mM; raw OD600 reference: median of DMSO wells 0.241, cell-free background 0.041
Protocol: (§1)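 TESEC Mtb Alr E. coli, or the Alr+ wild-type control, in 384-well plates with Prestwick library compounds at 0.1 mM and 1% DMSO, across arabinose induction levels of 1E3 to 1E7 nM. Growth is read as OD600 after 10 h at 37 °C in triplicate biological replicates.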

E. coli TESEC Mtb Alr [2] = conditions: compound 0.1 mM
Protocol: as §1

E. coli TESEC Mtb Asd = conditions: compound 0.1 mM
Protocol: (§2)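 TESEC E. coli strains in which the native enzyme is deleted and replaced by arabinose-inducible Mtb Asd, DapB, CysH or TrpD, each grown in its selective medium. Strains were screened against the Prestwick library at 0.1 mM and 1% DMSO in 384-well format at low and high arabinose induction. Growth is read as OD600 after 10 h in triplicate.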

[3] = test system: E. coli TESEC Alr+ wild-type control; conditions: compound 0.1 mM; raw OD600 reference: median of DMSO wells 0.49, cell-free background 0.052
Protocol: (§3)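 TESEC Mtb Alr E. coli (ΔaraC ΔtolC ΔentC Δalr ΔdadX, arabinose-inducible Mtb Alr) or the Alr+ wild-type control strain, grown in defined M9-fructose medium without D-alanine in 96-well plates with Prestwick library compounds at 0.1 mM and 1% DMSO. Low Alr induction is 0.1 µM arabinose and high induction is 10 mM arabinose.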

E. coli TESEC Mtb Alr [4] = conditions: compound 0.1 mM; remark: listed apart in the source
Protocol: as §3

E. coli TESEC Mtb DapB = conditions: compound 0.1 mM
Protocol: as §2

[5] = arabinose 1000 nM, raw OD600 reference: median of DMSO wells 0.294, cell-free background 0.041
[6] = arabinose 10000 nM, raw OD600 reference: median of DMSO wells 0.264, cell-free background 0.041
[7] = arabinose 100000 nM, raw OD600 reference: median of DMSO wells 0.201, cell-free background 0.041
[8] = arabinose 1000000 nM, raw OD600 reference: median of DMSO wells 0.193, cell-free background 0.041
[9] = arabinose 10000000 nM, raw OD600 reference: median of DMSO wells 0.146, cell-free background 0.041
[10] = arabinose induction (level): High, raw OD600 reference: median of DMSO wells 0.331, cell-free background 0.041
[11] = arabinose induction (level): Low, raw OD600 reference: median of DMSO wells 0.417, cell-free background 0.041
[12] = arabinose 100 nM, raw OD600 reference: median of DMSO wells 0.413, cell-free background 0.052
[13] = arabinose 10000000 nM, raw OD600 reference: median of DMSO wells […], cell-free background 0.052

SMILES	growth [1]	growth (E. coli TESEC Mtb Alr [2]; [5])	growth (E. coli TESEC Mtb Alr [2]; [6])	growth (E. coli TESEC Mtb Alr [2]; [7])	growth (E. coli TESEC Mtb Alr [2]; [8])	growth (E. coli TESEC Mtb Alr [2]; [9])	growth (E. coli TESEC Mtb Asd; [10])	growth (E. coli TESEC Mtb Asd; [11])	growth [3]	growth (E. coli TESEC Mtb Alr [4]; [12])	growth (E. coli TESEC Mtb Alr [4]; [13])	growth (E. coli TESEC Mtb DapB; arabinose induction (level): High, raw OD600 reference: median of DMSO wells […], cell-free background 0.041)	growth (E. coli TESEC Mtb DapB; arabinose induction (level): Low, raw OD600 reference: median of DMSO wells 0.227, cell-free background 0.041)
CC(C)CC(N(C)C)C1(c2ccc(Cl)cc2)CCC1 (configuration not stated) [Sibutramine HCl]	0.198 ± 0.0063	0.264 ± 0.0096	0.269 ± 0.0079	0.193 ± 0.032	0.131 ± 0.0058	0.137 ± 0.0051	0.213 ± 0.043	0.37 ± 0.098	0.602 ± 0.091	0.414 ± 0.0078	0.35 ± 0.014		
C[C@]12CCC(=O)C=C1CC[C@@H]1[C@@H]2C(=O)C[C@]2(C)C(=O)CC[C@@H]12 [Adrenosterone]	0.212 ± 0.0061	0.273 ± 0.015	0.245 ± 0.0058	0.163 ± 0.0036	0.131 ± 0.011	0.123 ± 0.0015	0.256 ± 0.03	0.445 ± 0.023		0.406 ± 0.014	0.2946 ± 0.0019		
C=CCC1(CC(C)C)C(=O)NC(=O)NC1=O [Butalbital]	0.2428 ± 0.002	0.282 ± 0.011	0.276 ± 0.0052	0.198 ± 0.012	0.211 ± 0.0091	0.149 ± 0.0019	0.407 ± 0.1	0.3 ± 0.074		0.395 ± 0.0067	0.37 ± 0.0073		
CCCCCC[C@H]1C(=O)O[C@H](C)[C@H](NC(=O)c2cccc(NC=O)c2O)C(=O)O[C@@H](C)[C@@H]1OC(=O)CC(C)C [Antimycin A]	0.191 ± 0.0077	0.203 ± 0.018	0.234 ± 0.0026	0.249 ± 0.022	0.125 ± 0.0067	0.159 ± 0.0018	0.24 ± 0.017	0.316 ± 0.12		0.363 ± 0.0093	0.319 ± 0.02		
CC(C)N(CCC(C(N)=O)(c1ccccc1)c1ccccn1)C(C)C (configuration not stated) [Disopyramide]	0.2355 ± 0.0022	0.285 ± 0.018	0.25 ± 0.0026	0.195 ± 0.0071	0.171 ± 0.0034	0.14 ± 0.0064	0.313 ± 0.084	0.408 ± 0.057		0.41 ± 0.0056	0.351 ± 0.007		
C1CCc2nnnn2CC1 [Pentylenetetrazole]	0.255 ± 0.011	0.282 ± 0.018	0.275 ± 0.0089	0.233 ± 0.021	0.187 ± 0.0053	0.141 ± 0.007	0.402 ± 0.0048	0.431 ± 0.017		0.408 ± 0.011	0.367 ± 0.022	0.227 ± 0.037	0.274 ± 0.11
C[C@]12C[C@H]3S[C@H]3C[C@@H]1CC[C@@H]1[C@@H]2CC[C@]2(C)[C@@H](O)CC[C@@H]12 [Epitiostanol]	0.248 ± 0.0036	0.291 ± 0.012	0.281 ± 0.0097	0.144 ± 0.011	0.15 ± 0.013	0.136 ± 0.0072	0.162 ± 0.018	0.337 ± 0.098	0.534 ± 0.0058	0.413 ± 0.014	0.265 ± 0.015		
CCC1(c2ccc(N)cc2)CCC(=O)NC1=O (configuration not stated) [Glutethimide, para-amino]	0.24 ± 0.0099	0.279 ± 0.016	0.251 ± 0.01	0.222 ± 0.029	0.178 ± 0.0065	0.146 ± 0.0091	0.393 ± 0.032	0.43 ± 0.03		0.402 ± 0.014	0.383 ± 0.033		
CC(=O)[C@H]1CC[C@H]2[C@@H]3CC[C@H]4C[C@H](O)CC[C@]4(C)[C@H]3C(=O)C[C@]12C [Alfaxalone]	0.1302 ± 0.0013	0.162 ± 0.0069	0.21 ± 0.0045	0.108 ± 0.0044	0.101 ± 0.0035	0.0965 ± 0.0034	0.161 ± 0.045	0.275 ± 0.038	0.3925 ± 0.0021	0.3696 ± 0.00096	0.192 ± 0.015		
NC(=O)OCCCc1ccccc1 [Phenprobamate]	0.219 ± 0.0026	0.274 ± 0.0083	0.258 ± 0.011	0.183 ± 0.018	0.192 ± 0.012	0.138 ± 0.0065	0.31 ± 0.11	0.323 ± 0.063	0.562 ± 0.087	0.421 ± 0.011	0.352 ± 0.02		
C=C1CC[C@@]2(O)[C@H]3Cc4ccc(O)c5c4[C@@]2(CCN3CC2CC2)[C@H]1O5 [Nalmefene hydrochloride]	0.238 ± 0.013	0.3098 ± 0.003	0.274 ± 0.0086	0.157 ± 0.0079	0.19 ± 0.005	0.1356 ± 0.0009	0.193 ± 0.041	0.328 ± 0.08	0.4625 ± 0.0046	0.425 ± 0.007	0.327 ± 0.022		
C[C@H](N)[C@H](O)c1ccc(O)c(O)c1 [Levonordefrin]	0.1755 ± 0.00087	0.276 ± 0.013	0.26 ± 0.0038	0.206 ± 0.0036	0.118 ± 0.0043	0.131 ± 0.0047	0.194 ± 0.014	0.357 ± 0.0047		0.398 ± 0.024	0.371 ± 0.017		
COc1cc2c(cc1OC)C(C)NCC2 (configuration not stated)	0.236 ± 0.0037	0.2925 ± 0.0014	0.275 ± 0.0075	0.225 ± 0.035	0.188 ± 0.0027	0.15 ± 0.0045	0.337 ± 0.049	0.349 ± 0.082		0.408 ± 0.011	0.323 ± 0.025		
CN1[C@@H]2CC[C@H]1C[C@@H](OC1c3ccccc3CCc3ccccc31)C2 [Deptropine citrate]	0.046 ± 0.0008	0.041 ± 0.0014	0.03993 ± 0.00025	0.043 ± 0.001	0.0411 ± 0.0015	0.04267 ± 0.00021	0.0939 ± 0.05	0.0858 ± 0.012		0.392 ± 0.0043	0.0701 ± 0.03		
